This passage reports Tm shift relative to glycine control results from PubChem BioAssay AID1259313 (Sanford-Burnham Center for Chemical Genomics, 2017).

In all, about 340,000 compounds went through this assay and about 8,500 (2.5%) were called active. The entries come from a sample that favours actives as a whole. A number with no mark means an inactive call.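 Rule for the calls: active = melting temperature shift of at least 10% of the positive control shift, at one fixed dose; inactive = the rest.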

The test system of this test is Glutamate receptor ionotropic, NMDA 3A (GRIN3A) ligand-binding domain. The test is described as follows: NR3A LBD thermal stabilization by compounds – biophysical, differential scanning fluorimetry, uHTS, primary screen (AID 1259313). The note with it: at 25 µM, active compounds read high, 0% = protein alone, 100% = glycine-bound protein. On the technique in general: Differential scanning fluorimetry follows unfolding on heating by fluorescence.
For the molecule `NC(=O)CSc1c[nH]c2ccccc12`, the Tm shift relative to glycine control was 0.83%.
The same measure for `CCN=C1SC(CC(=O)Nc2ccc(C)cc2)C(=O)N1CC` (configuration not stated): 0.44%.
Turning to `CCOc1c(Cl)cc(/C=N/O)cc1OC`, the Tm shift relative to glycine control was 10.8% (active).
For the molecule `COc1cc(CNC2CCCCC2)c(Br)cc1OC1CCCC1`, the Tm shift relative to glycine control is -0.72%.
The figure for `Cc1ccc(NC(=O)NC(=O)c2ccccc2)cc1F` is -0.73%.
Consider `N#CC1(Nc2ccc(-c3ccc(Cl)cc3)cc2)CCCC1`, for which the Tm shift relative to glycine control was 20.4% (active).
Take `CCOc1ccc(CCNC(=O)COC(=O)C2CCN(c3ccc(C(F)(F)F)cn3)CC2)cc1OCC`: the Tm shift relative to glycine control is -4.5%.
As to `C#CCO[C@@H]1C[C@H](n2cnc3c(=O)[nH]c(NC(=O)C(C)C)nc32)O[C@@H]1CO`, the Tm shift relative to glycine control is 0%.
The figure for `O=C(Nc1ccc(Cl)c(Cl)c1)N1CC=C(c2ccccc2)CC1` is 12.9% (active).
As for `CC(=O)Nc1ccc(S(=O)(=O)NC(C)C(=O)OCCOc2ccc(F)cc2)cc1` (configuration not stated), the Tm shift relative to glycine control is 22.1% (active).
Turning to `O=C(Nc1cccc(Br)c1)c1ccc2snnc2c1`, the Tm shift relative to glycine control is -4.74%.
Turning to `C[C@@H](Nc1nc(-c2ccccc2)nc2c1oc1ccccc12)C(=O)O`, the Tm shift relative to glycine control is 5.42%.
Consider `C=CCNC(=O)COC(=O)c1ccccc1C(=O)N(C)C1CCCCC1`, for which the Tm shift relative to glycine control is -0.25%.
As for `CCCCn1c(N)c(N(CCOC)C(=O)c2cccc(OCc3ccccc3)c2)c(=O)[nH]c1=O`, the Tm shift relative to glycine control is 1.68%.
For the molecule `C=CCN1C(=O)C(O)(CC(=O)c2ccc(Cl)cc2)c2ccccc21` (configuration not stated), the Tm shift relative to glycine control was -2.1%.
In the case of `COc1cc(C(C)=O)ccc1OC(=O)CN1C(=O)c2ccccc2C1=O`, the Tm shift relative to glycine control was -1.44%.
As for `NS(=O)(=O)c1ccc(NC(=S)N2CCCC2)cc1`, the Tm shift relative to glycine control was -6.36%.
`Cc1ccc(-c2nnc(C)c(N3CC(C)OC(C)C3)n2)cc1` (configuration not stated): the Tm shift relative to glycine control was -2.74%.
On to `CC(=O)Nc1ccc(NC(=O)c2ccc3c(c2)C(=O)N(c2ccccc2C)C3=O)cc1`, for which the Tm shift relative to glycine control was -0.29%.
As for `Cc1cc(=O)oc2cc(OCCC[n+]3ccccc3)ccc12`, the Tm shift relative to glycine control was -1.47%.
Regarding `COc1ccc(C2C(C#N)=C(N)Oc3cc(N)ccc32)cc1OC` (configuration not stated), the Tm shift relative to glycine control was -4.08%.
The same measure for `Cc1c(NC(=O)c2c([N+](=O)[O-])cnn2C)c(=O)n(-c2ccccc2)n1C`: -0.61%.
Regarding `Cn1nc(C(=O)OCC(=O)N(Cc2ccccc2)C(C)(C)C)c2ccccc2c1=O`, the Tm shift relative to glycine control was 0.45%.
`NS(=O)(=O)c1ccc(CCNC(=O)CCCn2c(SCC(=O)N3CCCC3)nc3ccsc3c2=O)cc1`: the Tm shift relative to glycine control is -0.96%.
`O=C(Nc1ccc(F)cc1)c1cc2c(s1)CCCC2`: the Tm shift relative to glycine control is 6.13%.
Turning to `O=C(c1ccc(F)cc1)N1CCC(n2nnc3ccccc32)CC1`, the Tm shift relative to glycine control was 3.22%.
On to `COCCN1C2=C(COC(C)(C)C2)C(=S)NC1c1ccccc1` (configuration not stated), for which the Tm shift relative to glycine control was -0.64%.
The figure for `O=C(CNC(=O)c1ccc(Br)o1)Nc1ccccc1` is 2.09%; for `NS(=O)(=O)c1ccc(N=Nc2c(O)[nH]c3ccc(Br)cc23)cc1` it is 23.4% (active).
Regarding `COc1ccc(-c2cc(C(=O)Nc3ccccc3O)c3ccccc3n2)cc1`, the Tm shift relative to glycine control was 21% (active).
For the molecule `S=c1[nH]nc(-c2cccs2)n1/N=C/c1cccs1`, the Tm shift relative to glycine control was 0.68%.
Regarding `OC(CNCC1CCCO1)Cn1c2ccc(Br)cc2c2cc(Br)ccc21` (configuration not stated), the Tm shift relative to glycine control was -15.9%.
For `COC(=O)c1cc(NC(=O)c2cc(C(C)(C)C)nn2Cc2cccc(C)c2)ccc1N1CCOCC1`, the Tm shift relative to glycine control was -0.21%.
Consider `O=C(CN1C(=O)c2cccnc2Oc2ccc(Cl)cc21)NCCc1ccccc1`, for which the Tm shift relative to glycine control is 0.65%.
For `COc1ccc(CCNC(=O)CCc2ccccc2O)cc1OC`, the Tm shift relative to glycine control was 19.5% (active).
With `COc1cc(S(=O)(=O)N2CCN(C(=O)C3CC3)CC2)ccc1NC(C)=O`, the Tm shift relative to glycine control was 1.2%.
The figure for `O=C(CCNS(=O)(=O)c1ccccc1)NCCSc1ccc(Br)cc1` is -2.33%; for `COc1ccc(CN2CCN(Cc3cn(C)nc3-c3ccccc3)CC2CCO)c(C)c1C` (configuration not stated) it is -3.71%.
For the molecule `CC(C)c1ccc(Nc2ncccc2C#N)cc1`, the Tm shift relative to glycine control was -9.92%.
The same measure for `OCC1(Cc2ccccc2C(F)(F)F)CCN(Cc2ccncc2)CC1`: -1.43%; for `O=C(Nc1sc2c(c1C(=O)O)CCC2)c1ccccc1F`: 1.58%.
For the molecule `Cc1cccc(NC(=S)NCc2ccc3[nH]c4c(c3c2)CCCC4)c1`, the Tm shift relative to glycine control is 16.4% (active).
As for `COc1ccccc1C(=O)NC(CCSC)C(=O)N1CCN(C(C)=O)CC1` (configuration not stated), the Tm shift relative to glycine control was -1.22%.
The figure for `Cc1cc(C)c(NC(=O)CSc2nc3ccncc3[nH]2)c(C)c1` is -0.53%; for `Cc1ccc2c(=O)cc(C(=O)NCCc3ccc(S(N)(=O)=O)cc3)oc2c1C` it is 10.6% (active).
The figure for `Cc1cccc(NC(=O)Cn2c(=O)n(Cc3ccccc3)c(=O)c3c(C)c(C)sc32)c1` is 8.62%.
Regarding `O=[N+]([O-])c1ccc(N/N=C/c2ccccc2)cc1`, the Tm shift relative to glycine control was 29.2% (active).
